Screening results deposited in PubChem BioAssay by The Scripps Research Institute Molecular Screening Center.
GALR2 blocker: GALR2 antagonists in receptor-expressing cells, primary screen. Galanin receptor type 2 (Homo sapiens), O43603. antagonist mode. inhibition, % at 4 µM. hit rate 0.39% among 140,000; in the data active = inhibition above about 27%;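 note: cells stimulated with galanin 1-16 at roughly its EC80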
S1P2 antag: human S1P2 receptor antagonists, primary screen, cell-based; Sphingosine 1-phosphate receptor 2 (Homo sapiens), O95136; cell-based S1P2 antagonist assay, inhibition at 5 uM; inhibition, % at 5 µM; hit rate 0.21% among 97,000; AID 736, 2007; in the data active = inhibition above about 45%;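 note: CRE beta-lactamase reporter cells expressing human S1P2 stimulated with S1P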
Target sequence (O95136 whole entry, looked up): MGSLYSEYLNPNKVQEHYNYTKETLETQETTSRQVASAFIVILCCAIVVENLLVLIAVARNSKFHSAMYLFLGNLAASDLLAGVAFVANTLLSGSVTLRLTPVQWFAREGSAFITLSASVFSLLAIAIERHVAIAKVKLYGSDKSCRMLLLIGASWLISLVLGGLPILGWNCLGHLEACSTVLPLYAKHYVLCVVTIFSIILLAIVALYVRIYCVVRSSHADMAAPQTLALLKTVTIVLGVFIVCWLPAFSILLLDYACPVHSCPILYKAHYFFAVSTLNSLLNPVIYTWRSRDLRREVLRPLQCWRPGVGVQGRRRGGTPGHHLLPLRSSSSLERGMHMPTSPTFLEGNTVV
S1P2 ag: S1P2 receptor agonists, primary screen, cell-based; S1P2-expressing cell line, agonist reporter read-out; activation, % at 4.5 µM; hit rate 0.46% among 97,000; AID 729, 2007; in the data active = activation above about 16%
GALR2 agonist: GALR2 receptor agonists, primary screen, cell-based. activation, % (test concentration not listed). Galanin receptor type 2 (Homo sapiens), O43603. hit rate 0.48% among 140,000. GALR2-expressing cells, agonist activation read-out; in the data active = activation above about 5%, passing the limit was not always enough
Numbers stand for hits; i = inactive; nt = no result given. Sampled rows, rich in hits. Any-hit rate of the full collection: about 1.1%.

SMILES	GALR2 blocker	S1P2 antag	S1P2 ag	GALR2 agonist
Oc1ccc(-c2nc3c4c(ncn3n2)-c2ccccc2CC42CCCC2)cc1	i	nt	nt	i
Cc1sc2nc(SCc3nc4ccccc4[nH]3)n(Cc3ccco3)c(=O)c2c1C	i	i	17	i
CCOc1ccc(-c2nnc3n2N=C(c2ccc(OC)cc2)CS3)cc1	i	i	i	i
CCOC(=O)c1sc(NC(=O)c2cc(-c3ccccc3C)nc3ccccc23)c(C#N)c1C	i	i	i	i
CCCCCCN1C(=O)C(O)=C(C(C)=O)C1c1ccc(Cl)cc1 (stereo not drawn)	i	nt	nt	i
COC(=O)c1sc2ccccc2c1-n1cccc1C(=O)C(=O)Nc1ccc(OC)cc1	i	i	i	i
CCC/C(O)=N\S(=O)(=O)c1ccc(N=NN(C)C)cc1	i	i	i	i
COc1cc(/C=C(\C#N)c2nc3ccc(C)cc3[nH]2)c([N+](=O)[O-])cc1OC	i	i	18.3	i
C(=C\c1ccccc1)/CSc1nnc(-c2ccccc2)n1Cc1ccco1	i	i	53.0	i
Cc1cc(SCC#N)n2nc(C)c(-c3ccc(Cl)cc3)c2n1	i	i	39	i
O=C(c1ccccc1)c1c[nH]c(C(=O)NCCCn2ccnc2)c1	i	i	i	i
CCOC(=O)c1ccc2[nH]c(C)c(CCC(C)=O)c(=O)c2c1	i	i	i	i
CCN1CCN(Cc2cc(=O)oc3cc(C)cc(C)c23)CC1	i	i	i	i
O=C(Nc1cccc(C(F)(F)F)c1)/C(=C/c1ccco1)NC(=O)c1cccs1	i	i	i	i
Cc1cc(-n2c(=O)c(C#N)cc3c(=O)n4ccccc4nc32)no1	i	nt	nt	31
CC1CCN(C(=O)c2cc(F)c(F)cc2Cl)CC1	i	i	i	i
CCOC(=O)c1cc2ccc(OC)c(OC)c2c(=O)s1	i	i	109	i
COc1cc2c(cc1OC)-c1cc(Nc3ccc4c(c3)OCCO4)nc(=O)n1CC2	i	i	20	i
COC(=O)c1c(C)[nH]c(C(=O)/C=C/c2cccc(Cl)c2)c1C	i	nt	nt	i
CNCc1ccccc1Sc1ccc(O)c(O)c1	i	nt	nt	i
CCCS(=O)(=O)c1nnnn1-c1cccc(OC)c1	84.4	nt	nt	i
CCc1cccc(CC)c1NC(=O)/C(C#N)=C/c1ccccc1C(F)(F)F	i	nt	nt	i
O=C(Nc1ccccn1)Nc1cccs1	i	i	133	i
COc1cc(-c2nc3n(n2)C(c2cccc(OC)c2OC)C2=C(CCCC2=O)N3)cc(OC)c1OC (stereo not drawn)	i	i	27.1	i
CCCn1c(C(=O)OC)cc2c1ccn2-c1ccc(F)cc1	i	i	i	5.6
SMILES	GALR2 blocker	S1P2 antag	S1P2 ag	GALR2 agonist
CCOC(=O)C(C(=O)OCC)C(C(=O)OCC)N1CCOCC1 (stereo not drawn)	i	i	i	i
CC(Cc1ccccc1)C(=O)NCc1ccncc1 (stereo not drawn)	i	nt	nt	i
COc1ccc(Nc2nc(Nc3ccc(OC)cc3)nc(-n3[nH]c(=O)c(C)c3C)n2)cc1	i	i	i	73
COc1ccc(C(=O)Nc2ccc(-c3ccc(NC(=O)c4ccc(OC)cc4)c(OC)c3)cc2OC)cc1	i	nt	nt	6.2
COc1ccc(N2CCN(c3ncnc4c3[nH]c3ccccc34)CC2)cc1	i	62.8	i	i
O=C(Nc1ccc(-c2nc3ncccc3o2)cc1)c1ccc(Br)o1	i	54	i	i
Cc1cccc(C2=NC(C(F)(F)F)(C(F)(F)F)c3c(n(-c4ccc(F)cc4)c(=O)[nH]c3=O)N2)c1	i	nt	nt	i
Cc1cccc(N2CCN(c3cc(C)nc4nnnn34)CC2C)c1 (stereo not drawn)	i	nt	nt	5.4
O=c1c2ccccc2nc(-c2ccccc2)n1Cc1ccco1	i	i	32.7	i
O=C(NNS(=O)(=O)c1ccc2ccccc2c1)c1cccnc1	i	nt	nt	i
O=S(=O)(Cc1ccc(Cl)cc1)NCC1CCCO1 (stereo not drawn)	i	i	63	i
CCCCn1c(NC(=O)c2ccccc2Cl)c(C#N)c2nc3ccccc3nc21	i	i	i	7.3
Cc1cccc2cc(C(c3nnnn3CC3CCCO3)N3CCc4ccccc4C3)c(=O)[nH]c12 (stereo not drawn)	i	i	128	i
CCC(C)n1c(=N)c(C#N)cc2c(=O)n3ccccc3nc21 (stereo not drawn)	i	i	i	i
COCCN1C=C(C(=O)OC)C(c2ccc(OC)c(OC)c2)C(C(=O)OC)=C1	i	i	i	i
CCc1cc2c(CN3CCN(CC)CC3)cc(=O)oc2cc1O	i	i	i	4.9
COc1ccccc1-c1c(C#N)c(N)nc2c1CCc1ccccc1-2	i	nt	nt	5.7
Cc1[nH]c2ccccc2c1/C=N/Nc1ccc([N+](=O)[O-])cc1	i	nt	nt	i
CCOC(=O)N1CCN(C(=O)c2cnc(Nc3ccccc3OC)c3ccccc23)CC1	i	nt	nt	7.0
Cc1ccc(NC(=O)Cc2nn(C)c(=O)c3ccccc23)cc1F	i	67	i	i
O=C(Nc1nc2ccccc2s1)c1cc2c(s1)-c1ccccc1OC2	i	i	40	i
Cc1cc(C)n2nc(S(=O)(=O)N(C)c3ccccc3)nc2n1	i	i	52	i
C[N+]1=C(/C=C/Nc2ccccc2Cl)C(C)(C)c2ccccc21	i	nt	nt	i
Cc1nn(-c2nc3ccccc3s2)c(N)c1-c1ccccc1	i	i	22.2	i
Cc1ccc(S(=O)(=O)N2CC3(C)CN(S(=O)(=O)c4ccc(C)cc4)CC(C)(C2)C3O)cc1 (stereo not drawn)	i	nt	nt	5.0
SMILES	GALR2 blocker	S1P2 antag	S1P2 ag	GALR2 agonist
CN(C)CCCOc1nc2c(c(=O)n(C)c(=O)n2C)n1C	i	i	i	i
Cc1ccc2nc3c(cc(C(=O)NCC4CCCO4)n3C)c(=O)n2c1 (stereo not drawn)	i	i	i	i
CCOC(=O)c1ccc(NC(=O)Cn2nnc(-c3ccccc3)n2)cc1	i	i	i	i
Cn1c(=O)c(C(=O)CN2CCOCC2)c(N)n(Cc2ccccc2)c1=O	i	i	i	i
COc1ccc(CN2CCc3ccccc3C2)c(OC)c1OC	i	i	i	i
CCc1cc(=O)oc2cc(OCC(=O)O)c(Cl)cc12	i	i	21	i
CCOc1ccc(S(=O)(=O)N(CC(=O)N/N=C/c2ccc(-c3ccc([N+](=O)[O-])cc3)o2)c2ccccc2)cc1	i	61.1	i	i
COc1cc(OC)c(-c2nnc(-c3ccc(OC)c(OC)c3OC)o2)cc1OC	i	i	16	i
Cc1noc2ncnc(Sc3ccccc3Cl)c12	i	55.3	i	i
CCc1cc(=O)oc2cc(OCC(=O)N(CC)CC)c(Cl)cc12	i	i	i	i
CN(C)S(=O)(=O)c1cccc(NC(=O)c2ccc(N3CCOCC3)c([N+](=O)[O-])c2)c1	i	nt	nt	i
Cc1ccc(S(=O)(=O)N2CC3(C)CN(S(=O)(=O)c4ccc(C)cc4)CC(C)(C2)C3=O)cc1	i	i	i	i
Cc1cc(C)c(NC(=O)/C(=C/c2ccccc2)c2ccccc2)c(C)c1	i	nt	nt	i
O=C(Nc1nnc(-c2ccc(Cl)cc2)o1)c1nc2ccccc2s1	i	51	i	i
O=C(CCc1ccccc1)Nc1ncn[nH]1	i	i	i	i
